Experimental findings from PubChem BioAssay (NCATS) are described below.

Test [1] is described as follows: qHTS for Inhibitors of the Functional Ribonucleoprotein Complex (vRNP) of Lassa (LASV) Arenavirus: LASV Primary Screen - GLuc reporter signal (AID 1347082; calls by dose curve; tested in HEK293 reporter line; also: nearly all actives have a fitted effect of over 60% in size; also: potency is read from the fitted curve at half-maximal effect; as to activity change, negative = inhibition: % is scaled to controls: 0 for no effect and ±100 for the full control effect).
Test [2] can be described thus: qHTS for Inhibitors of the Functional Ribonucleoprotein Complex (vRNP) of Lassa (LASV) Arenavirus: Viability assay - alamar blue signal for LASV Primary Screen (AID 1347083; calls by dose curve; tested in HEK293 reporter line; also: nearly all actives have a fitted effect of over 80% in size; also: potency is read from the fitted curve at half-maximal effect). In general terms: In qHTS, concentration-response curves come from the screen itself.
Test [3] in a line: qHTS for Inhibitors of the Functional Ribonucleoprotein Complex (vRNP) of Lymphocytic Choriomeningitis Arenaviruses (LCMV): Viability assay - alamar blue signal for LCMV Primary Screen (AID 1347085; calls by dose curve; tested in HEK293 reporter line; also: nearly all actives have a fitted effect of over 80% in size; also: potency is read from the fitted curve at half-maximal effect).
For test [4], the target named is Nucleoprotein (Lymphocytic choriomeningitis virus (strain Armstrong)) (UniProt P09992). The experiment in a line: qHTS for Inhibitors of the Functional Ribonucleoprotein Complex (vRNP) of Lymphocytic Choriomeningitis Arenaviruses (LCMV): LCMV Primary Screen - GLuc reporter signal (AID 1347086). Also: nearly all actives have a fitted effect of over 70% in size. Also: potency is read from the fitted curve at half-maximal effect. As to activity change, negative = inhibition: % is scaled to controls: 0 for no effect and ±100 for the full control effect.
Test [5] can be described thus: Cytotoxicity counterscreen for inhibitors of SARS-CoV-2 cell entry (AID 1645845). Also: nearly all actives have a fitted effect of over 50% in size. As to activity change, negative = cytotoxicity: % is scaled to controls: 0 for no effect and ±100 for the full control effect. In a few lines:
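ATP-content luminescence (ATPLite 1step, 15 min RT) read after 48 h compound exposure of Expi293F cells stably expressing human ACE2; normalized to cells-only wells and media-only wells.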
A general note: A counterscreen serves to expose hits that act by an unwanted route or on another target.

A short description of test [6]: Confirmatory qHTS to identify inhibitors of SARS-CoV-2 cell entry (AID 1645844). Also: potency is read from the fitted curve at half-maximal effect; nearly all actives have a fitted effect of over 45% in size. The method in brief:
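Luminescence entry read-out after 48 h: spike-pseudotyped MLV particles (Wuhan-Hu-1, 19-aa C-terminal truncation) added to compound-pretreated (1 h) HEK293-ACE2 cells; Data were normalised to bald PP and spike PP wells.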

Test [7] can be described thus: Primary qHTS to identify inhibitors of SARS-CoV-2 cell entry (AID 1645846). Also: nearly all actives have a fitted effect of over 45% in size. Also: potency is read from the fitted curve at half-maximal effect. The conditions noted are these: activity change, negative = inhibition: at 57.1 µM (top of the series) unless noted. In a few lines: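 Entry measured by luciferase signal 48 h after adding SARS-CoV-2-S pseudotyped MLV particles to HEK293-ACE2 cells preincubated 1 h with compounds. Normalisation: bald particles and spike particles.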

A short description of test [8]: VSVG counterscreen qHTS to identify inhibitors of SARS-CoV-2 cell entry (AID 1645847). Also: potency is read from the fitted curve at half-maximal effect; nearly all actives have a fitted effect of over 65% in size. In a few lines: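 Luminescence read after 48 h infection at 37 C with VSV-G-pseudotyped MLV particles, following 1 h compound exposure of Expi293F cells stably expressing human ACE2; scaled between bald particle and VSV-G particle wells.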
For test [9], the target named is Cytochrome P450 3A4 (Homo sapiens) (UniProt P08684). The experiment in a line: qHTS Assay for Inhibitors and Substrates of Cytochrome P450 3A4 (AID 884; active = well fitted curve in the direction sought with a large enough effect; an effect the other way counts as inactive or inconclusive; also: % is scaled to controls: 0 for no effect and ±100 for the full control effect; nearly all actives have a fitted effect of over 50% in size). The method in brief:
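Luminescent readout of luciferin produced by CYP3A4 (20 nM) dealkylation of Luciferin-PPXE, 25 uM (its KM). NADPH-driven reaction ran 60 min at RT after 10 min compound preincubation; data scaled to 57 uM ketoconazole as 100% inhibition.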

Test [10] can be described thus: Confirmation and Secondary Assay for Modulators of Hemoglobin Beta Chain Splicing at IVS2 705 locus (AID 930; active = well fitted curve in the direction sought with a large enough effect; an effect the other way counts as inactive or inconclusive;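 also: HeLa cells stably expressing the EGFP-705 splicing reporter; GFP fluorescence per well restored by corrected splicing of the IVS2-705 intron in EGFP; % of control where 0% means no effect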). In a few lines:
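Secondary splice-site specificity test uses HeLa expressing CMV-driven EGFP interrupted by IVS2-705; cells were treated 2 days at 37C with 500 nM antisense PNA as positive control.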

A short description of test [11]: qHTS Assay for Lipid Storage Modulators (AID 1519). As to activity change, negative = inhibition: % is scaled to controls: 0 for no effect and ±100 for the full control effect. The conditions noted are these: Drosophila S3 cells, BODIPY lipid droplet/cell ratio, laser cytometry, cells loaded with oleic acid; for activity change, negative = inhibition: at 57.5 µM (top of the series). In a few lines: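 Cells seeded at 5,000 per well were treated with compounds over a concentration series and loaded with oleic acid (400 uM, as added). Lipid droplet fluorescence (488 nm excitation, 500-530 nm channel) was read by laser-scanning cytometry and normalized to 20 uM Triacsin C.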

Test [12] concerns the target Cytochrome P450 2C9 (Homo sapiens) (UniProt P11712). The experiment in a line: qHTS Assay for Inhibitors and Substrates of Cytochrome P450 2C9 (AID 883; active = well fitted curve in the direction sought with a large enough effect; an effect the other way counts as inactive or inconclusive; also: potency is read from the fitted curve at half-maximal effect; nearly all actives have a fitted effect of over 60% in size). In a few lines:
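Luminescent read-out of deoxyluciferin hydroxylation, normalized to 57uM sulphaphenazole (AC100). Reaction: 10nM enzyme, 100uM Luciferin-H (equal to KM), 25mM KPO4, 10 min compound preincubation, then 60 min with NADPH regeneration, both at 37C.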

In test [13] the target is Cytochrome P450 3A4 (Homo sapiens) (UniProt P08684). The experiment in a line: qHTS Assay for Activators of Cytochrome P450 3A4 (AID 885; active = well fitted curve in the direction sought with a large enough effect; an effect the other way counts as inactive or inconclusive; also: nearly all actives have a fitted effect of over 65% in size). The method in brief:
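CYP3A4 activity: Luciferin-PPXE O-dealkylation, 25uM substrate, 200mM KPO4, RT throughout. Read-out is luciferase luminescence; higher values reflect activation.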

[14] abbreviates: measured here: cell count channel max response.
Setting [15] is: measured here: lipid channel max response.

Results filed as inconclusive are left out. Active and inactive are the calls of the source. Unless noted, calls follow the shape of the full dose curve.

Nucleoprotein (Lymphocytic choriomeningitis virus (strain Armstrong)), sequence (P09992 whole entry, looked up): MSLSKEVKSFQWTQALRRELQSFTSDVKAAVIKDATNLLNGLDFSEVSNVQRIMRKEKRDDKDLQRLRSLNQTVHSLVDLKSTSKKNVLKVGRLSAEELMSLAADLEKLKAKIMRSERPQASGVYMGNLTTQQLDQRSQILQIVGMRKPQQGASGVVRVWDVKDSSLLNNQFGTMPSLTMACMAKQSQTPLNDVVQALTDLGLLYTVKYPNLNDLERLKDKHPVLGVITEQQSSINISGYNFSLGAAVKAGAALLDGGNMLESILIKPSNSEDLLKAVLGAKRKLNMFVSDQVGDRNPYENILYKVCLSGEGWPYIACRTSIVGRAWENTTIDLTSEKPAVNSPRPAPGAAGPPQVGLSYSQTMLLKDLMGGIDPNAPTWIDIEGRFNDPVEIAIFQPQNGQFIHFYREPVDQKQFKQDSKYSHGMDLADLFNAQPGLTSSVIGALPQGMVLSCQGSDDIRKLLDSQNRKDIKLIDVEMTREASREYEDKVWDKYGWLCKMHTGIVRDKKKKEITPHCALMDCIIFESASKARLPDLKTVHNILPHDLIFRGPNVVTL
Cytochrome P450 3A4 (Homo sapiens), sequence (P08684 whole entry, looked up): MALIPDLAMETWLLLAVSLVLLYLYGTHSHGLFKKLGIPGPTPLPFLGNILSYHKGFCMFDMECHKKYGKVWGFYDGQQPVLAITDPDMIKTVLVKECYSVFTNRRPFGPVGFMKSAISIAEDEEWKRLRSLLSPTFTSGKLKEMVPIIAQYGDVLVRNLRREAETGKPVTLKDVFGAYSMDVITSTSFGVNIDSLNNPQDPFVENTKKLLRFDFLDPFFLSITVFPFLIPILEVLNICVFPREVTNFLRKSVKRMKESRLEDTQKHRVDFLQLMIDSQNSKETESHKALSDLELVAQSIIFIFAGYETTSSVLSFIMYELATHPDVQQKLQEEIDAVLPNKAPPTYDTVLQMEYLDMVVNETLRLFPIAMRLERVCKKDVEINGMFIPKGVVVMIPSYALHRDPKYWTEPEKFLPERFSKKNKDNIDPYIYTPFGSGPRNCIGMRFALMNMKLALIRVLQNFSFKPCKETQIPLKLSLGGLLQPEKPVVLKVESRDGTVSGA
Cytochrome P450 2C9 (Homo sapiens), sequence (P11712 whole entry, looked up): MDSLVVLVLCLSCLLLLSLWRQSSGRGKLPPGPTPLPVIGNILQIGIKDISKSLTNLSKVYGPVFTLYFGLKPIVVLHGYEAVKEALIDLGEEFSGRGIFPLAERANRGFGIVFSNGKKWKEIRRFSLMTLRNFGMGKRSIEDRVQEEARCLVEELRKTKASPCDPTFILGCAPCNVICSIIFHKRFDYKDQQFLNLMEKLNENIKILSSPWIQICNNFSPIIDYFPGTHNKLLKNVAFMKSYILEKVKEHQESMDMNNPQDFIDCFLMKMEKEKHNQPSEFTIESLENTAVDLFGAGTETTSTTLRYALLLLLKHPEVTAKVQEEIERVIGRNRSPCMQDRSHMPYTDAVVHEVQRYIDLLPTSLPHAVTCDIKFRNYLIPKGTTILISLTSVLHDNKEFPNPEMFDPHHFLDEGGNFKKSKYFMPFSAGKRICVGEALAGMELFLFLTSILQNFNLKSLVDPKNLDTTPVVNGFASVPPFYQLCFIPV

Turning to `CC(C)c1cc(C(C)C)c(CC(=O)NS(=O)(=O)Oc2c(C(C)C)cccc2C(C)C)c(C(C)C)c1`, the Potency result in [1], in [2], in [3], in test [4] and in [5] was “inactive” throughout.

Take `CO[C@@H]1C(N(C)C(=O)c2ccccc2)C[C@H]2O[C@]1(C)n1c3ccccc3c3c4c(c5c6ccccc6n2c5c31)C(=O)NC4=O` (stereo not given in full): the Potency entry in test [1], in test [3], in test [4] and in [5] was “inactive” each time. Besides, the Potency in test [2] was 12.2 µM (active); in test [6] it was 21.5 µM (active); in test [8], 27.1 µM (active). Besides, in test [7], the activity change, negative = inhibition was -47%.

Regarding `C[C@H](c1ccc(F)cc1CCCC(=O)O)N(c1cc(F)ccc1F)S(=O)(=O)c1ccc(Cl)cc1`, the Potency result in test [1], in test [2], in test [3], in test [4] and in [5] was “inactive” each time.

On to `COc1cc2nccc(Oc3ccc(NC(=O)Nc4ccc(F)cc4F)c(F)c3)c2cc1OC`, for which the Potency result in test [1], in test [2], in [3], in test [4] and in test [5] was “inactive” each time.

As for `CC[C@H](C)n1cc(C)c2c(C(=O)NCc3c(C)cc(C)[nH]c3=O)cc(-c3ccc(N4CCNCC4)nc3)cc21`, the Potency result in [1], in [2], in [3], in [4] and in test [5] was “inactive” throughout.

Consider `C=C(C)[C@@H]1CC[C@]2(C)CC[C@]3(C)[C@H](CC[C@@H]4[C@@]5(C)CC[C@H](O)C(C)(C)[C@H]5CC[C@]43C)[C@@H]12`, for which the Potency result in [1], in [2], in test [3], in test [4] and in [5] was “inactive” in each case.

On to `N#CC1(c2cccc(C(=O)Nc3cc(Oc4ccc5nc(NC(=O)C6CC6)sc5n4)ccc3F)c2Cl)CC1`, for which the Potency result in test [1], in [2], in [3], in [4] and in test [5] was “inactive” in each case. The Potency in test [6] is 2.71 µM (active). For the same molecule, the activity change, negative = inhibition in [7] is -79.3%.

On to `C[C@@]12CCC(OS(=O)(=O)O)C[C@@H]1CCC1C2CC[C@]2(C)C(=O)CCC12` (stereo not given in full), for which the Potency entry in test [9], in test [1], in [2], in [3] and in [4] was “inactive” each time. The molecule was classed as inactive in test [10]. For the same molecule, the activity change, negative = inhibition in test [11] is 7.66% (inactive). Also, the values for the max response in test [11] (setting [14]) and in test [11] (setting [15]) were 17.5% and 28%, respectively.

Turning to `O=C(O)CF`, the Potency result in test [9], in test [1], in [2], in test [3] and in test [4] was “inactive” each time. The molecule was classed as inactive in test [10]. Also, the activity change, negative = inhibition in [11] is 3.91% (inactive). In addition, the values for the max response in test [11] (setting [14]) and in test [11] (setting [15]) were 8.93% and 13%, respectively.

For the molecule `CCn1cc(-c2ccnc3[nH]c(-c4cccc(CN(C)C)c4)cc23)c(-c2ccc(NC(=O)N(C)C)cc2)n1`, the Potency is 13.7 µM (active) in [1], 4.85 µM (active) in [2], 2.43 µM (active) in test [3] and 3.43 µM (active) in test [4]. For the same molecule, the Potency entry in test [5] was “inactive”.

As to `CC(C)c1nn(-c2c(Cl)cccc2Cl)c2nc(Cc3ccc(OCCO)cc3)[nH]c(=O)c12`, the Potency in test [1] was 0.172 µM (active); in test [2], 0.217 µM (active); in test [3], 0.153 µM (active); in test [4], 0.243 µM (active); in [6] it was 0.0341 µM (active). Also, in test [5], the Potency entry is “inactive”. Further, the activity change, negative = inhibition in [7] is -95.3%.

Take `CC(C)[C@H](CO)Nc1nc(Nc2cccc(Cl)c2)c2ncn(C(C)C)c2n1`: the Potency in test [12] is 7.94 µM (active); in [6], 8.57 µM (active); in [7] it was 7.94 µM (active). Further, the Potency result in test [13], in test [1], in [2], in [3] and in [4] was “inactive” throughout.

Turning to `COc1cccc2c(NCc3ccccc3)nc(-n3c(N)nc4ccccc43)nc12`, the Potency entry in test [1], in test [2], in [3], in [4] and in [5] was “inactive” each time.

`CCCCC(C)(C)[C@H](O)C=C[C@H]1[C@H](O)CC(=O)[C@H]1CC=CCCCC(=O)O`: the Potency result in test [1], in test [2], in [3], in test [4] and in test [5] was “inactive” in each case. The Potency in test [6] was 17.1 µM (active); in test [8], 19.2 µM (active). Moreover, the activity change, negative = inhibition in test [7] was -55.7%.

In the case of `CC[C@@]1([C@@H]2O[C@@H]([C@H]3O[C@@](O)(CO)[C@H](C)C[C@H]3C)C[C@H]2C)CC[C@H]([C@]2(C)CC[C@]3(C[C@H](O)[C@@H](C)[C@@H]([C@@H](C)[C@@H](OC)[C@H](C)C(=O)O)O3)O2)O1`, the Potency is 0.376 µM (active) in test [1], 3.35 µM (active) in test [2], 4.21 µM (active) in test [3] and 1.06 µM (active) in [4]. Moreover, the Potency result in test [5] is “inactive”.

Take `O=c1ccc2c(O)c3ccoc3cc2o1`: in test [10], the result was inactive. In test [11], the activity change, negative = inhibition was 15.3% (inactive). The max response in test [11] (setting [14]) worked out at 7.8%; in test [11] (setting [15]) it was 27.4%. In addition, the Potency result in [1], in [2], in test [3] and in [4] was “inactive” in each case.

As to `Cc1ccc2c(c1)C(=O)[C@]1(O)CCN(c3ccccc3)C1=N2`, the Potency entry in test [1], in [2], in test [3], in test [4] and in test [5] was “inactive” in each case.

Take `Cc1cnc(CNC(=O)c2c(=O)c3ccc(N4CCCN(C)CC4)nc3n3c2sc2ccccc23)cn1`: the Potency result in test [1] and in test [4] was “inactive” each time. Further, the Potency is 15 µM (active) in test [2] and 8.41 µM (active) in [3]. Moreover, in test [5], the activity change, negative = cytotoxicity is -25.6% [at 11.3 µM] (inactive).

Regarding `CC(C)c1cnn2c(NCc3ccccc3)cc(N[C@@H](CO)[C@H](O)CO)nc12`, the Potency in test [1] is 2.43 µM (active); in test [2], 0.485 µM (active); in [3], 0.685 µM (active); in test [4], 1.72 µM (active); in test [6], 0.607 µM (active). For the same molecule, the Potency entry in [5] is “inactive”. Also, the activity change, negative = inhibition in test [7] was -93.9%.

Consider `Cc1c(CN2CCN(S(C)(=O)=O)CC2)sc2c(N3CCOCC3)nc(-c3cnc(N)nc3)nc12`, for which the Potency is 0.0863 µM (active) in test [1]; 0.0432 µM (active) in [2]; 0.122 µM (active) in test [3]; 0.0968 µM (active) in test [4]; 0.215 µM (active) in [6]; 1.21 µM (active) in test [8].

Take `Nc1nccc(-c2ccc3noc(-c4ccc(Cl)cc4)c3c2)n1`: the Potency is 2.43 µM (active) in [1], 7.69 µM (active) in test [2], 6.85 µM (active) in test [3] and 4.85 µM (active) in test [4]. Also, in [5], the Potency result is “inactive”.

For the molecule `CCOC(=O)C=C[C@H](C[C@@H]1CCNC1=O)NC(=O)[C@@H](CC(=O)[C@@H](NC(=O)c1cc(C)on1)C(C)C)Cc1ccc(F)cc1`, the Potency entry in test [1], in test [2], in test [3], in test [4] and in test [5] was “inactive” each time.

In the case of `CC(C)(C)OC(=O)CN(Cc1ccc(Cl)cc1)Cc1ccc([N+](=O)[O-])s1`, the Potency entry in test [1], in test [2], in test [3], in test [4] and in [5] was “inactive” throughout.

Take `O=c1ncn2nc(Sc3ccc(F)cc3F)ccc2c1-c1c(Cl)cccc1Cl`: the Potency entry in test [1], in [2], in test [3], in test [4] and in test [5] was “inactive” in each case.

Take `O=C(O)C1=CC(O)C(O)[C@H](O)C1` (stereo not given in full): the Potency entry in [1], in test [2], in test [3], in test [4] and in test [5] was “inactive” throughout. In addition, the activity change, negative = inhibition in test [7] is -8.99%.

With `C[C@H]1COC2=C1C(=O)C(=O)c1c2ccc2c1CCCC2(C)C`, the Potency entry in test [1], in test [2], in test [3], in test [4] and in test [5] was “inactive” in each case. The activity change, negative = inhibition in test [7] is -2.76%.

For the molecule `O=S(=O)(O)c1ccc2cc(N=Nc3cc(S(=O)(=O)O)c4cccnc4c3O)ccc2c1`, the Potency entry in test [1], in test [2], in [3], in test [4], in test [5] and in [7] was “inactive” each time.
